Source: ChEMBL document CHEMBL3433997, “St. Jude Leishmania screening dataset” (2016)
Where “and” joins values, the source holds several entries; their conditions need not be identical. Equal entries are not always repeated.

Experiments:
Assay type in all cases: functional
[1] = biological target: Solute carrier family 2, facilitated glucose transporter member 1 (Homo sapiens) (UniProt P11166); test: ST_JUDE_LEISH: Cytotoxicity at 2uM final concentration against transgenic Leishmania Mexicana promastigotes LmGLUT1 that are glucose transport deficient and complemented with the human glucose transporter GLUT1. Activity is measured by DNA content using SYBR green in vitro
[2] = biological target: Hexose transporter 1 (Plasmodium falciparum) (UniProt O97467); test: ST_JUDE_LEISH: Cytotoxicity at 2uM final concentration against transgenic Leishmania Mexicana promastigotes LmPfHT that are glucose transport deficient and complemented with the Plasmodium falciparum hexose transporter. Activity is measured by DNA content using SYBR green in vitro
[3] = biological target: Glucose transporter (Leishmania mexicana) (UniProt O61059); test: ST_JUDE_LEISH: Cytotoxicity at 2uM final concentration against transgenic Leishmania Mexicana promastigotes LmGT2 that are glucose transport deficient and complemented with the L. Mexicana glucose transporter 2. Activity is measured by DNA content using SYBR green in vitro

Sequence of Solute carrier family 2, facilitated glucose transporter member 1 (Homo sapiens) (P11166 whole entry): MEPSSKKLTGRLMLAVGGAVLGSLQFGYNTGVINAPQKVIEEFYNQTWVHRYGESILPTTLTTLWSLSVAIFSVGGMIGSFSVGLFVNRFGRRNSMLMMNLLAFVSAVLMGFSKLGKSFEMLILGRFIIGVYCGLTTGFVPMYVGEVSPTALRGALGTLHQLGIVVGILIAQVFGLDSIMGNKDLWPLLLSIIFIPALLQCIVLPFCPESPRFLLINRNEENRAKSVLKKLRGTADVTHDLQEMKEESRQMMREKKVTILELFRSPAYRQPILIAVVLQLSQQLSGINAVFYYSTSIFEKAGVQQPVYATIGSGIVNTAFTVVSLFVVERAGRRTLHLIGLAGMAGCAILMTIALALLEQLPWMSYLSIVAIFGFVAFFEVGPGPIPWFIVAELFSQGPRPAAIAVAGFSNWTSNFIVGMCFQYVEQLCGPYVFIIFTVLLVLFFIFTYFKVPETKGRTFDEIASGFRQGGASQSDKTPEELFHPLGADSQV

| Structure (SMILES) | inhibition [1] | inhibition [2] | inhibition [3] |
| --- | --- | --- | --- |
| Cc1cccc2nc(-c3ccc(-c4cccc(C(=O)N5CCCCC5C(C)O)c4)s3)[nH]c12 (stereo unspecified) | 1.3% | 2.52% | 3.46% |
| CC(C)(C)N1CCC(N(Cc2ccc(-c3ccc(C(F)(F)F)cc3)cc2)C(=O)Cn2c(CCc3cccc(F)c3F)nc(=O)c3cccnc32)CC1 | 2.09% | 0.99% | 0.47% |
| Oc1ccccc1-c1nc2cccnc2n1CCc1cccc(C(F)(F)F)c1 | 4.81% | 3.7% | 5.31% |
| Nc1nnc(-c2ccc(Cl)c(Br)c2)c(N)n1 | -0.74% | 1.8% | 4.94% |
| COC(=O)C(Cc1ccccc1)C(CSCc1ccc(OC)cc1)C(=O)N[C@@H](C(=O)OC(C)(C)C)c1ccc(C(C)(C)C)cc1 (stereo partly specified) | 4.24% | 4.41% | 5.18% |
| N[C@@H](Cc1cc(I)c(Oc2ccc(O)c(C(=O)O)c2)c(I)c1)C(=O)O | 3.18% | 3.91% | 3.61% |
| Cc1cc(C)c(C)c(S(=O)(=O)N2CCCCC(c3ccc(F)c(F)c3)=N2)c1C | 2.94% | -0.61% | 6.62% |
| COc1cccc(-c2cnc(N)c(-c3nc4cc(Cl)c(F)cc4[nH]3)c2)c1 | 15.6% | 14.7% | 8.86% |
| O=C(O[C@H]1CN[C@H](C#Cc2cc3c(Nc4ccc(OCc5cccc(F)c5)c(Cl)c4)ncnc3s2)C1)N1CCCC1 | 3.78% | 6.01% | 4.65% |
| CCCOc1ccc(OCCCON2C(=N)N=C(N)NC2(C)C)cc1 | 1.05% | 0.05% | 0.28% |
| CCC[C@@H]1CCN[C@H]([C@H](O)c2ccnc3ccc(OC)cc23)C1 | 4.68% | 3.5% | 4.53% |
| c1ccc(COc2ccc(Nc3ncnc4ccc(-c5ccc(CN6CCSCC6)o5)cc34)cc2)cc1 | 10.9% | 7.33% | 7.66% |
| Cc1cccc(OC(C)C(=O)Nc2cc(C(F)(F)F)ccc2N2CCOCC2)c1 (stereo unspecified) | 2.38% | 3.02% | 6.44% |
| Cc1ccc(F)c(OC2CCN(c3ccc(C(=O)NC4CC4)cn3)CC2)c1 | 0.56% | 1.76% | -3.52% |
| O=C(Cn1c(=O)cnc2ccccc21)Nc1cccc(C(=O)Nc2cccc(C(F)(F)F)c2)c1 | 1.09% | 3.37% | 1.93% |
| Cc1ccccc1OCCCc1c(C)nc(N)nc1N | 3.68% | 9.06% | 0.82% |
| O=C(c1ccc(Cl)c(Cl)c1)N1CCc2c([nH]c3ccccc23)C1CN1CCCC1 (stereo unspecified) | 4.26% | 5.06% | 3.77% |
| O=C(Cc1cccc2ccccc12)N1CCc2cc3nccc(N4CCN5CCC[C@H]5C4)c3cc21 | 8.63% | 7.78% | 10% |
| CCc1cn2c3c(cc(C(=O)N[C@@H](Cc4ccccc4)[C@H](O)CNC4CCCCC4)cc13)N(CC)S(=O)(=O)CC2 | -0.63% | 0.33% | -3.68% |
| CN1C(=C2SC(=Nc3ccc4ncccc4c3)N(Cc3ccccc3)C2=O)Sc2ccc(Cl)cc21 | 1.22% | 2.08% | 1.06% |
| COc1cccc(Nc2c(C(N)=O)cnc3ccc(-c4ccccc4)cc23)c1 | 0.37% | 0.94% | 1.58% |

| Structure (SMILES) | inhibition [1] | inhibition [2] | inhibition [3] |
| --- | --- | --- | --- |
| CC(=O)Nc1nc(C(=O)Nc2cccc(-c3cccc(-c4nc5ccccc5[nH]4)c3)c2)cs1 | 12% | 15.6% | 6.57% |
| COc1cc(C(=O)NCCCN2CCN(c3cccc(Cl)c3)CC2)ccc1-c1nc2cc(Cl)c(F)cc2[nH]1 | 1.22% | 0.6% | 0.03% |
| CN(C)CCNc1ncnc2c1[nH]c1ccc(Br)cc12 | 1.62% | 4.67% | 1.38% |
| O=C(NCc1cccc(C(F)(F)F)c1)c1ccc(CNC(=O)c2ccc(O)c(-c3ccc(Cl)c(Cl)c3)c2)cc1 | 5.02% | 2.57% | 3.47% |
| Cc1c(NC(=O)COc2ccc(Cl)cc2C(=O)c2cc(F)cc(C(F)(F)F)c2)ccc2ncsc12 | 9.85% | 9.17% | 7.93% |
| O=C(Nc1ccccc1F)NC1CCN(c2ccnc(Nc3ccc(F)cc3)n2)CC1 | 2.94% | 2.19% | 0.02% |
| Cc1cccc2nc(-c3cccc(-c4ccc(CNCCNC(=O)c5ccnn5C)cc4)c3)[nH]c12 | -1.64% | 0.67% | -2.92% |
| COc1ccccc1/C=C/C(=O)N(C)C1CCN(CCCCCNC(=O)/C=C/c2ccc(Cl)c(Cl)c2)CC1 | 4.19% | 2.77% | 5.48% |
| Cc1cnc(-c2ccc(NC(=O)c3coc4ccc(N5CC(C)N(C)C(C)C5)cc34)cc2)o1 (stereo unspecified) | -0.6% | 1.55% | 0.74% |
| O=C(Nc1cccc(C(F)(F)F)c1)NC1CCN(c2ccnc3ccccc23)C1 (stereo unspecified) | 1.65% | -0.4% | 6.33% |
| CCCC(C)NC(=O)c1cnn(-c2ccc(C(C)(C)C)cc2)c1OCc1ccc(Br)cc1 (stereo unspecified) | 4.76% | 6.02% | 5.11% |
| O=S(=O)(NCCN1CCCC1)c1ccc(-c2cccc(CNCc3ccc(F)cc3)c2)cc1F | 3.24% | 5.71% | 4.01% |
| CC(=NNC(S)=Nc1ccccc1Cl)c1ccccn1 | 18.6% | 19.6% | 12.2% |
| c1ccc(Oc2ccc(Nc3ccnc4cc(-c5ccc(CN6CCNCC6)o5)ccc34)cc2)nc1 | 11.2% | 8.71% | 5.3% |
| Cc1cccc(-c2cccc3c(NC(=O)N4CCc5cc6nccc(N7CCN8CCC[C@H]8C7)c6cc54)cccc23)n1 | 0.18% | 0.95% | 1.48% |
| COc1ccc2nccc(N3CCCN(CCNCc4ccc5c(n4)NC(=O)CS5)CC3)c2n1 | -4.21% | -0.98% | 3.94% |
| C[C@H](CNc1ccnc(Nc2ccc3[nH]c(=O)[nH]c3c2)n1)c1ccccc1 | -1.01% and -1.44% | -0.33% and -0.77% | -0.13% and 0.71% |
| Cc1nn(-c2ccccc2)nc1C(=O)N(Cc1ccc(-c2ccc(CNCCc3ccc(S(C)(=O)=O)cc3)cn2)cc1)C(C)CN(C)C (stereo unspecified) | 0.95% | 3.63% | 3.9% |
| Cc1cccc2nc(-c3ccc(-c4cccc(NC(=O)Nc5ccsc5)c4)s3)[nH]c12 | 0.98% | 2.82% | 1.03% |
| OCCNc1nc(Nc2ccc(Cl)cc2)nc2ccccc12 | 6.17% | 4.56% | 1.54% |
| Cn1c(Sc2ncnc3sccc23)nc2ccccc21 | 2.32% | 2.23% | 2.32% |
